# BRCA1 expr up: qHTS Assay to Identify Small Molecule Activators of BRCA1 Expression; MCF7-BRCA1-FFLuc reporter, luminescence, 48 h; response scale: scaled: vehicle 0%, 10 µM genistein 100%; actives 1.1% (n = 380,000); Potency, µM (series often up to 46.1 µM), inactives show top-dose activation, actives largely listed as activators; note: nearly all actives have a fitted effect of over 80% in size
#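 Quantitative HTS in MCF7 cells stably reporting BRCA1 expression via firefly luciferase. Compound treatment lasts 48 h at 37 °C in phenol-red free MEM. Activation is expressed relative to genistein at 10 microM and DMSO.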
# Tb PFK block: qHTS Assay to Find Inhibitors of T. brucei phosphofructokinase; ATP-dependent 6-phosphofructokinase (Trypanosoma brucei brucei), O15648; T. brucei PFK, ADP-Glo luminescence; Potency, µM (highest dose often 57.5 µM), inactives show top-dose activity, negative = inhibition, hits mostly inhibitors; actives 0.17% (n = 330,000);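 note: 0% = uninhibited 1x PFK enzyme wells and -100% = no-enzyme wells; nearly all actives have a fitted effect of over 60% in size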
# Target sequence (O15648 whole entry, looked up): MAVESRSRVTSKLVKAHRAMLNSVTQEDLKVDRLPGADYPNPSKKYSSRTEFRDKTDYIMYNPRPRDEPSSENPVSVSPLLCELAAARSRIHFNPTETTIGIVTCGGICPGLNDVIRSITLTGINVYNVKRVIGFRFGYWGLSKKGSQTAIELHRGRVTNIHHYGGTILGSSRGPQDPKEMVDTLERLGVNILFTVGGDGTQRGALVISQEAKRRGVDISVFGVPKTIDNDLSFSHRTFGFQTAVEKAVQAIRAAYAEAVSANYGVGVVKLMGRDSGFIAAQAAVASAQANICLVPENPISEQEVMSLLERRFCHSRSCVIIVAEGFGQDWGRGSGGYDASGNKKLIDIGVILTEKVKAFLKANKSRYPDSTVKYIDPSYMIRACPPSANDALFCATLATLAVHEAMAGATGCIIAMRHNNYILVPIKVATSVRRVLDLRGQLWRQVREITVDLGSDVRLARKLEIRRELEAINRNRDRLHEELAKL
#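 ADP-Glo luminescence quantified ADP after 45 min at room temperature, with 1.25 nM T. brucei PFK, 0.1 mM ATP and 0.5 mM fructose-6-phosphate in pH 8.0 TEA buffer. qHTS titrations up to 57 µM; curves classified by quality.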
# VDR inhibitor: Inhibitors of the vitamin D receptor (VDR): qHTS | VDR-SRC2-3 peptide fluorescence polarization, 2 h | actives 0.93% (n = 400,000) | Vitamin D3 receptor (Homo sapiens), P11473 | Potency, µM, inactives show max response, negative = inhibition, actives largely listed as inhibitors | AID 504847, 2011; note: % is set by controls: 0 for no effect and ±100 for the full control effect
#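 After 23 nl compound addition and a short centrifugation, plates sat for 2 hours at ambient temperature; polarization of fluorescence then indicated loss of VDR binding to peptide SRC2-3.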
# PLK1 PBD inh: qHTS for Inhibitors of PLK1-PDB (polo-like kinase 1 - polo-box domain): Primary Screen | Potency, µM, without a hit: max response, negative = inhibition, actives largely listed as inhibitors | actives 2.8% (n = 360,000) | Plk1 PBD binding of FITC phosphopeptide, fluorescence polarization | Serine/threonine-protein kinase PLK1 (Homo sapiens), P53350; note: series mostly up to about 57 µM; % is set by controls: 0 for no effect and ±100 for the full control effect; nearly all actives have a fitted effect of over 65% in size
# An asterisk follows results filed as active; ? = inconclusive; . = not tested or not shown; [ ] = remark or other dose. This is a sample that favours compounds with a hit; in the whole collection about 3.9% have one here. Calls come from the whole dose curve; as a rule, active = well fitted curve in the direction sought with a large enough effect; inconclusive = small, poorly fitted or top-dose-only effect, or another doubt; inactive = no such curve, though single readings can be large; an effect the other way counts as inactive or inconclusive. Potency is the fitted concentration of half-maximal effect.
SMILES,BRCA1 expr up,Tb PFK block,VDR inhibitor,PLK1 PBD inh
O=C(O)CC/C(=C\c1ccc(N2CCCC2)c([N+](=O)[O-])c1)c1nc2ccccc2s1,-4.5%,?,?,33.6µM*
O=C(O)/C=C/C(=O)NNC(=O)c1ccc(Cl)cc1Cl,26.7%,0.2%,-2.4%,23.8µM*
CSc1cccc(NC(=O)Nc2ccc(Cl)cc2)c1,7.94µM*,-1.9%[0.46 µM],5.8%,0.9%
Cc1cccc(N(CC(=O)NCCSc2ccc(Cl)cc2)S(C)(=O)=O)c1C,0.0%,.,2.1%,.
Cn1c(SCC(=O)c2ccccc2)nnc1-c1ccccn1,11.2µM*,0.8%,-5.4%,-2.0%
Cc1ccnc(NC(c2ccccc2)c2ccc3cccnc3c2O)c1 (centres undefined),-89.3%,.,?,?
Cc1c(C(=O)N2CCCC2)c(S(=O)(=O)N2CCCCC2)c(C)n1C,0.0%,-0.7%,-5.8%,-11.4%
CCOC(=O)c1sc(=S)n(-c2ccc(OC)cc2)c1N,8.5%,0.9%,9.1%,-10.5%
CCOC(=O)c1ccc(NC(=O)CSc2nccn2C)cc1,83.1%,3.4%,-3.4%,-14.2%
CCC1=NC(c2ccc(OC)c(OC)c2)N(O)C1(C)C (centres undefined),3.3%,1.3%,-18.6%,29.9µM*
CCOc1ccc(-c2n[nH]c(C(=O)NN)c2C)cc1,10µM*,-3.2%,-4.9%,?
O=S(=O)(O)c1cc(O)c2c(N=Nc3ccc(Nc4ccccc4)c4c(S(=O)(=O)O)cccc34)cc(S(=O)(=O)O)cc2c1,.,.,39.8µM*,.
Cc1cc(NC(=O)c2ccccc2F)ncc1NC(=O)c1cccs1,?,2.2%,-26.0%,8.44µM*
COc1cc(NC(=O)C(CC(C)C)NS(=O)(=O)c2ccc3c(c2)CCN3C(C)=O)cc(OC)c1 (centres undefined),.,.,10.6%,.
Cc1cccc(NC(=O)C(=O)NCC(c2cccnc2)N2CCc3ccccc32)c1C (centres undefined),.,.,6.0%,.
COc1cc(NS(=O)(=O)c2ccc(NC(=S)NC(=O)/C=C/c3ccc(OC)c(OC)c3)cc2)ncn1,2.2%,-10.7%,-27.8%,13.4µM*
O=c1c(F)cn(C2CCCO2)c(=O)n1Cc1c(Cl)cccc1Cl (centres undefined),2.1%,1.1%,-5.2%,-2.7%
Cn1c(=O)c(=O)n(C)c2cc(N3CCOCC3)c(NS(=O)(=O)c3ccc(F)c(Cl)c3)cc21,-14.8%,1.2%,-24.9%,-14.4%
Cn1nnnc1SCCCNCc1ccccc1OCc1ccc(Cl)cc1,.,.,0.6%,.
CCn1cc(C(=O)N(C)Cc2ccccc2)c(=O)c2cc(S(=O)(=O)N3CCc4ccccc4C3)ccc21,-21.7%,.,-14.9%,.
O=c1cc(-c2ccccc2)n2c(SCc3ccc(Br)cc3)nnc2[nH]1,.,.,15.1%,.
CCOc1ccc(S(=O)(=O)NCCC(=O)N2CCN(Cc3ccccc3)CC2)cc1,-28.8%,-7.3%,-4.6%,-0.7%
COc1ccc(-c2c3c(=O)n(C)c(=O)n(C)c3c3n2-c2ccccc2NC3c2ccco2)cc1 (centres undefined),.,.,7.7%,.
Cc1cccc(S(=O)(=O)c2cn(Cc3ccccc3)c3cc(N4CCC(C)CC4)c(F)cc3c2=O)c1,6.0%,.,-8.6%,.
COc1ccc(CC(=O)NCC2CCCN(Cc3cccc(C(F)(F)F)c3)C2)cc1 (centres undefined),-23.8%,-0.5%,?,26.7µM*
Cc1ccc(OCc2csc(N)n2)cc1,5.01µM*,-0.2%,0.6%,-10.2%
C=CCN1C(=O)/C(=c2\sc3nc(=O)c(Cc4ccccc4)nn3c2=O)c2ccccc21,-38.1%,-4.3%,?,13.4µM*
Cc1cccc(C)c1NC(=O)/C(C#N)=C/c1cccs1,15.9%,2.1%,14.6%,-2.1%
Cc1ccc(S(=O)(=O)NNc2ccccc2)cc1,-19.3%,?,?,28.2µM*
O=C(N/N=C/c1c(F)cccc1Cl)c1cc(C2CC2)[nH]n1,11.2µM*,4.8%,0.2%,-5.2%
